Results as given in PubChem BioAssay AID463212 (Sanford-Burnham Center for Chemical Genomics, 2010).
Out of some 330,000 compounds screened, about 4,400 (1.3%) were called active.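 How the source made its calls: active means growth inhibition of the mutant yeast at or above 50%; inactive means the rest.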 Shown is part of a subset that was picked to be rich in actives.

Assay: growth inhibitors of tim23-1 mutant yeast, primary screen, luminescence, uHTS (AID 463212);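 further: temperature-sensitive mutant grown at 25 °C; plate controls were DMSO-treated mutant yeast for no effect and medium wells lacking yeast for full effect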
Details: S. cerevisiae tim23-1 growth, BacTiter-Glo luminescence, 24 h; at 20 µM; hits give high values

inhibition, inactive:
CCOc1cc(-c2nc3cc(C)ccn3c2NCC2CCCO2)ccc1O (stereo unspecified) 18.9%, Clc1ncn(CCOc2ccccc2)c1Cl -4.79%, Cc1cccc(N2CCN(C(=O)/C=C/c3ccco3)CC2)c1C 38.9%, Cc1nn(CC(=O)N2CCCCC2)c(=O)c2nn(-c3ccccc3)c(C)c12 5.69%, CC(C)(C)c1ccc(CN2C(=O)c3ccccc3S2(=O)=O)cc1 22.3%, O=C(Nc1ccncc1)c1ccc(Cl)c([N+](=O)[O-])c1 -42.5%, O=C(COC(=O)CNC(=O)C1CCCCC1)Nc1cccc(F)c1 17.5%, Cc1nn(-c2ccccc2)c(C)c1/C=C/C(=O)OC(C)C(N)=O (stereo unspecified) 10.4%, Cc1ccc(Cn2nnc3c(=O)[nH]c(C4CCN(S(=O)(=O)/C=C/c5ccccc5)CC4)nc32)cc1 17.8%, CC1CCN(C(=S)c2ccc(-c3ccc(Cl)cc3Cl)o2)CC1 17.6%, COc1cc(OC)cc(-c2cc3nc(C4CCN(C(=O)OC(C)(C)C)CC4)cc(=O)n3[nH]2)c1 7.61%, Cc1c([N+](=O)[O-])c(N)nn1C -8.73%, COc1ccc2ccccc2c1CNc1nnnn1C -0.932%, CCOc1ccccc1C1NC(=O)NC(C)=C1C(=O)OCc1ccco1 (stereo unspecified) 16%, O=C(CCCN1C(=O)CCC1=O)Nc1ccc(Cl)c(C(F)(F)F)c1 -4.71%, Nc1cc(OC(=O)c2ccccc2Br)nn1S(=O)(=O)c1ccccc1 37.3%, O=C(CO/N=C/c1ccc(OC(F)F)cc1)NCc1ccc(F)cc1 8.87%, CCc1ccc(S(=O)(=O)NCC(O)COc2ccc(OC)cc2)cc1 (stereo unspecified) 13.2%, CNC(=O)COc1ccc(S(=O)(=O)Nc2ccccc2)cc1 8.77%, COc1ccc(C2CC(c3ccc(C)cc3)Nc3ncnn32)cc1 (stereo unspecified) 27.1%, O=C(CN1CCC(NC(=O)C2CC2)CC1)Nc1ccccc1[N+](=O)[O-] 8.81%

inhibition, active:
C[C@@H]1C(c2ccc(F)cc2)=NN(c2ccc(Br)cc2)[C@H]1C(=O)N1CCOC1=O 61.2%, O=C(NC(=S)Nc1cccc2c(O)cccc12)c1cccc(Br)c1 68.6%, O=C1c2cccc3c([N+](=O)[O-])ccc(c23)C(=O)N1CC1CCCO1 (stereo unspecified) 87%, CNC(=O)/C(C#N)=C/c1c(F)cccc1Cl 75.8%, CCN1C(=O)/C(=C2\SC(N3CCCCC3)=NC2=O)c2ccccc21 54.8%
